Source: PubChem (National Center for Advancing Translational Sciences (NCATS))
Most compounds without a hit are left out; they make up all but 8.3% or so of the library.
MCF10A rerep: DNA re-replication induction in MCF 10a cells. MCF 10A DNA re-replication, Hoechst nuclear intensity, 48 h. Potency, µM (top dose mostly 46.1 µM), without a hit: top-dose activity, positive = re-replication, most hits filed as activators. 350,000 compounds, 2.9% hits. AID 624296; further: potency means the concentration at half of the fitted maximal effect; % of control where 0% means no effect; nearly all actives have a fitted effect of over 50% in size
BCR signal inh: blocks chronic active B-cell receptor signaling; ABC-DLBCL IkBa-CBG/CBR reporter, luminescence ratio, 4 h; AID 493014; 340,000 compounds, 0.05% hits; Potency, µM (highest dose often 46.1 µM), for inactives: top-dose activity change, negative = inhibition, actives largely listed as inhibitors; active means well fitted inhibition curve with a large enough effect in the signal ratio, with a control signal flat, not every such curve was filed as active; inconclusive means small, poorly fitted or top-dose-only effect, or effect the other way, or a change in a side signal; the % refers to the signal ratio;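 further: potency means the concentration at half of the fitted maximal effect; plate controls were basal doxycycline-induced cells for no effect and cells given 10 µM MG132 for full effect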
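TMD8 human ABC-DLBCL cells with doxycycline-inducible IκBα–green luciferase fusion and unfused red luciferase, in 0.5% FBS medium; compounds up to 46 uM, 4 h at 37C. Green/red luminescence ratio, filter-overlap corrected, fitted to concentration-response curves.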
Gal4-VP16 FLuc: Gal4-VP16 reporter inhibition counter-screen | Potency, µM (doses to about 53.6 µM), for inactives: at the highest dose activity, negative = inhibition, usual class: inhibitors | 310,000 compounds, 3.5% hits | Drosophila S2 Gal4-VP16 UAS-luciferase, luminescence, 20 h | AID 2546;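 further: Gal4-VP16 expression switched on by copper sulfate through the metallothionein promoter; potency means the concentration at half of the fitted maximal effect; on the % scale 0 is the no-effect control and ±100 the full control effect; nearly all actives have a fitted effect of over 50% in size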
SW480 rereplic: inducers of DNA re-replication in SW480 colon cancer cells | Potency, µM (titrated, usually from 46.1 µM), for the others: top-dose re-replication activation, hits mostly activators | SW480 DNA re-replication, Hoechst DNA content imaging, 48 h | 340,000 compounds, 1.8% hits; further: potency means the concentration at half of the fitted maximal effect; % of control where 0% means no effect; nearly all actives have a fitted effect of over 55% in size
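Hoechst fluorescence of nuclei (405 nm excitation, 500-530 nm emission) measured by plate-scanning imager after 48 hr compound exposure at 37 C; re-replication scored as increased number of nuclei with elevated intensity.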
RORg inh: blocks mouse ROR gamma transcriptional activity. P51450. Drosophila S2 Gal4-RORgamma UAS-luciferase reporter, 20 h. Potency, µM (titrated, usually from 53.6 µM), without a hit: top-dose activity change, negative = inhibition, usual class: inhibitors. 310,000 compounds, 5.4% hits; further: potency means the concentration at half of the fitted maximal effect; on the % scale 0 is the no-effect control and ±100 the full control effect; nearly all actives have a fitted effect of over 60% in size
Target sequence (P51450 whole entry, looked up, the tested form may be a part): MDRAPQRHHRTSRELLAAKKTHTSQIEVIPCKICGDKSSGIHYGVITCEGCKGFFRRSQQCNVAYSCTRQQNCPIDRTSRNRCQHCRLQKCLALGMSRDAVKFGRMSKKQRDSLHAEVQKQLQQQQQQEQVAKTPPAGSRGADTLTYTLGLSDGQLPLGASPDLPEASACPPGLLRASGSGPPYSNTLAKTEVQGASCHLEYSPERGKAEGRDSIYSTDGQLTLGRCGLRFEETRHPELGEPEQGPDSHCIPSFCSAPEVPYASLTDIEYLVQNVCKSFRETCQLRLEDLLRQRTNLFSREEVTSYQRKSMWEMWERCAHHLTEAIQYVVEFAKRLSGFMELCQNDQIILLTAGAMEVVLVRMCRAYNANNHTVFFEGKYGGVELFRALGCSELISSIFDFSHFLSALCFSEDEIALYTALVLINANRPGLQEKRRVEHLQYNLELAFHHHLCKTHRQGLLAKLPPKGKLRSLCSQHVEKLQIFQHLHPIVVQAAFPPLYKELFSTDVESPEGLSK
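Compounds are pin-transferred onto Drosophila Schneider cells expressing a copper-inducible Gal4–ROR gamma transactivation domain fusion. After 1 hr, copper sulfate is added to 700 uM final; luciferase is read 20 hr later.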
Giardia kill: kills Giardia lamblia; 340,000 compounds, 0.15% hits; Giardia lamblia trophozoite viability; AID 540267; activity change, % at 7.66 µM, hits read low; in the data active means activity change below about -80%; inconclusive means between about -30% and that limit;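 further: parasites exposed to compound for two days anaerobically before the ATP read; on the % scale 0 is the no-effect control and ±100 the full control effect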
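Luminescent ATP signal served as the viability read-out, measured 15-30 min after adding ATP detection reagent to trophozoites that had been incubated with compounds for 48 hrs at 37 deg C anaerobically at 100 cells/well.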
An asterisk follows results filed as active; ? = inconclusive; nt = not tested or not shown; [ ] = dose if it differs, or a comment. Unless noted, the call rests on the fitted dose curve; in most records, active means well fitted curve in the direction sought with a large enough effect; inconclusive means small, poorly fitted or top-dose-only effect, or another doubt; inactive means no such curve, though single readings can be large; an effect the other way counts as inactive or inconclusive.

SMILES	MCF10A rerep	BCR signal inh	Gal4-VP16 FLuc	SW480 rereplic	RORg inh	Giardia kill
NNc1nc2ccccc2c(=O)n1Cc1ccccc1	-5%	?	nt	5%	nt	16
O=C(NCc1ccc2c(c1)CCN2C(=O)c1ccccc1)c1ccco1	nt	12%	nt	nt	nt	nt
CCN(CC)c1ccc(C=Nc2ccccc2C)c(O)c1	2%	0%	-3%	?	0%	-15
O=C(N/N=C/c1ccc([N+](=O)[O-])s1)c1ccncc1	?	7%	4.5µM*	4%	4.5µM*	?
COc1ccccc1-c1nc2c3ccccc3nc(=S)n2[nH]1	7%	?	1.3µM*	7%	0.35µM*	-17
O=C(Nc1nc2ccccc2s1)c1ccc([N+](=O)[O-])o1	21µM*	?	0%	16µM*	-24%	-100*
Cn1cc([N+](=O)[O-])c(C(=O)Nc2nccs2)n1	4.6µM*	?	-13%	?	1%	-3
CN(C(=O)c1ccc(S(=O)(=O)N(C)C)cc1)c1ccc2ccccc2c1	0%	1%	6%	-15%	25%	-13
C[C@@H]1CN([C@@H](C)CO)C(=O)c2cc(NC(=O)CCC(F)(F)F)ccc2O[C@H]1CN(C)S(=O)(=O)c1ccc(Cl)cc1	10%	?	nt	-9%	nt	-23
CCOc1ccc(NC(=S)Nc2ccc3nsnc3c2)cc1	?	5%	?	21µM*	-91%	-26
CCC(C)/C=C/C1=CC2=C(Cl)C(=O)C3(C)OC(=O)C(C(=O)C(C)C(C)O)C3C2=CO1 (stereo not drawn)	?	?	1%	8%	27%	8
Cc1ccc(Nc2nc(N)c(C#N)c(CC#N)c2C#N)cc1	21µM*	0%	5%	?	20%	3
Cc1cccc(OCC(=O)NC(=S)Nc2ccc(S(=O)(=O)NC3CCCCC3)cc2)c1	?	1%	0%	0%	-16%	6
Cc1ccc(C)c(-c2nnc(NC(=O)COc3ccccc3)o2)c1	2%	6%	nt	-3%	nt	3
COc1ccc(NC(=O)CC2SC(=O)NC2=O)cc1 (stereo not drawn)	16%	?	13µM*	1%	11µM*	-3
CC(=O)CSc1ccc(-c2nc3cc(C)c(C)cc3[nH]2)cn1	-1%[9.22 µM]	-7%	1%	12%	-8%	?
O=C(O)c1cc2ncc(-c3[nH]ncc3[N+](=O)[O-])cn2n1	2%	4%	0%	-7%	-6%	-1
COc1ccccc1S(=O)(=O)Cc1ccc(C(=O)NC2CC2)o1	0%	2%	12%	17%	-15%	6
CN(C)c1cccc(C(=O)Nc2nc3ccccc3[nH]2)c1	5%	?	11µM*	?	5µM*	?
O=C(NNc1nc(-c2ccc(Br)cc2)cs1)c1ccco1	2.6µM*	-2%	?	?	5.6µM*	-9
Cc1cc2nc(CSc3ccc(Cl)cc3)cc(=O)n2[nH]1	?	?	?	?	11µM*	3
CCCCn1c(=O)c(-[n+]2ccccc2)c([O-])c2ccccc21	3%	-13%	-22%	-4%	11µM*	-2
CCNc1nc(CSc2ccccc2)nc2sc(C)c(C)c12	?	?	5µM*	12%	5.6µM*	-21
Cc1cc(C)c(S(=O)(=O)Nc2cccc(-c3cn4ccccc4n3)c2)c(C)c1	nt	-4%	nt	nt	nt	nt
Cc1cc(C(=O)N/N=C/c2ccc[nH]2)n[nH]1	-2%	?	13%	-2%	2.8µM*	7
Cc1ccc(C(=O)Nn2cnnc2)cc1S(=O)(=O)N1CCOCC1	5%	-6%	-3%	12%	-5%	-7
C=CC[C@@H](CC(=O)N[C@@H](CO)Cc1ccccc1)C(=O)N[C@H](COC(=O)[C@@H](CC=C)CC(=O)OC(C)(C)C)Cc1c[nH]c2ccccc12	16µM*	?	nt	?	nt	-2
